Reference: PubChem BioAssay (NCI)
The panel holds about 83,000 compounds, 20% with a hit somewhere; the sample as a whole holds those more often.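 How to read the values: 0–100, growth inhibition (40 = 60% inhibited); 0, no net growth; -100 to 0, cell death (-40 = 40% of starting cells died; -100 = all dead).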 Values without a mark were called inactive. Active and inactive are the calls of the source. Rule for the calls: active = growth percent below 10; inactive = the rest.

Columns and labels:
Test in all cases: NCI-60 one-dose screen, 48 h (100 = growth as untreated, 0 = no growth, -100 = all killed)
Conditions in all cases: 10 µM unless noted
NCI-H23 lung = tested on: NCI-H23 lung
NCI-H226 lung = tested on: NCI-H226 lung
NCI-H322M lung = tested on: NCI-H322M lung
NCI-H460 lung = tested on: NCI-H460 lung
NCI-H522 lung = tested on: NCI-H522 lung
A549/ATCC NSCLC = tested on: A549/ATCC NSCLC
786-0 renal = tested on: 786-0 renal
COLO 205 colon = tested on: COLO 205 colon
DU-145 prostate = tested on: DU-145 prostate
K-562 leukemia = tested on: K-562 leukemia
MALME-3M melanoma = tested on: MALME-3M melanoma
MDA-MB-231 breast = tested on: MDA-MB-231 breast
RXF 393 renal = tested on: RXF 393 renal
SF-268 CNS = tested on: SF-268 CNS
SF-295 CNS = tested on: SF-295 CNS
SF-539 CNS = tested on: SF-539 CNS
UACC-257 melanoma = tested on: UACC-257 melanoma
M14 melanoma = tested on: M14 melanoma

Compound | growth (NCI-H23 lung) | growth (NCI-H226 lung) | growth (NCI-H322M lung) [%] | growth (NCI-H460 lung) | growth (NCI-H522 lung) | growth (A549/ATCC NSCLC) | growth (786-0 renal) [%] | growth (COLO 205 colon) | growth (DU-145 prostate) | growth (K-562 leukemia) | growth (MALME-3M melanoma) | growth (MDA-MB-231 breast) | growth (RXF 393 renal) | growth (SF-268 CNS) | growth (SF-295 CNS) | growth (SF-539 CNS) | growth (UACC-257 melanoma) | growth (M14 melanoma)
COc1cc(C2CC(c3ccc(Cl)cc3)=NN2C(C)=O)ccc1Oc1ccnc2cc(Cl)ccc12 (stereo unspecified) | 64.1% | 19.5% | 53.3 | 30.8% | 40.9% | 42.6% | 33.6 | 26.2% | 36.6% | 65.3% | 53.9% | 36.1% | 46.1% | 57.5% | 18.3% | 40.2% | 68.5% | 79.9%
CCOC(=O)Cc1cc(Br)c(OCc2ccccc2)c(Br)c1 | 94.1% | 88.4% | 102 | 114% | 80.3% | 104% | 92.8 |  | 115% | 86% | 106% | 89.1% | 96.4% | 106% | 92.3% | 106% | 99.6% | 99.6%
CCN(CC)CC(=O)Nc1c(C)ccc(N)c1C | 101% | 98.4% | 90.2 |  | 74.4% | 100% | 93.4 | 97.6% | 107% | 128% | 90.5% | 107% | 116% | 102% | 97% | 99.6% | 105% | 101%
CC(C)c1ccc2c(c1)CCC1C2CCCC1(C)NCc1ccccc1 (stereo unspecified) | 73% | 103% | 32.6 | 71.3% | 9.67% (active) | 83.7% | 64.7 | -35.8% (active) | 75% | 11.1% | -32.3% (active) | 39.8% | 51.7% | 79.2% | 96.7% | 90% | -31.2% (active) | -84.9% (active)
COc1ccc(CC2c3cc(OC)c(OC)cc3CC[N+]2(C)CCC(=O)OCCCCCOC(=O)CC[N+]2(C)CCc3cc(OC)c(OC)cc3C2Cc2ccc(OC)c(OC)c2)cc1OC (stereo unspecified) | 93.4% | 76.3% | 90.9 | 100% | 86.1% | 101% | 103 | 112% | 99.8% | 111% | 99.6% | 92.2% | 91.5% | 87.6% | 93.5% | 100% | 100% | 88.5%
S=C(Cc1ccccc1)N1CCN(c2ccccc2Cl)CC1 | 100% | 96.9% | 96.3 | 107% | 88.2% | 95.1% | 96.7 | 109% | 102% | 89.8% | 95.2% | 100% | 117% | 95.2% | 90.7% | 105% | 110% | 99.1%
CCN(CC)c1cc(C)c(Cc2c(OC)ccc3ccccc23)cc1C | 93.7% | 92.3% | 96.9 | 95.1% | 74.7% | 82.8% | 100 | 96.7% | 105% | 84.7% | 102% | 98.6% | 101% | 95.7% | 103% | 103% | 96.8% | 90.8%
Cn1c(=O)c2c(nc(N/N=C/c3ccccc3Cl)n2C)n(C)c1=O | 94.4% | 107% | 116 | 120% | 83.1% | 107% | 97.8 | 113% | 140% | 100% | 109% | 100% | 112% | 124% | 101% | 87.2% | 94.8% | 103%
CCOC(=O)c1ccc(NC(=O)CSC(N)=O)cc1 | 95.8% | 116% | 112 | 101% | 72.8% | 98% | 86.6 | 98.3% | 114% | 103% | 145% | 95.9% | 129% | 110% | 101% | 96.4% | 107% | 94.8%
Clc1nnc2c3ccccc3ccn12 | 113% | 77.8% | 119 |  | 103% | 102% | 99.3 | 103% | 105% | 102% | 135% | 118% | 97.6% | 97.6% | 104% | 109% | 105% | 106%
CCCCCCCCCCCCCCCC1=NC(C)(C)CN1C(C)C | 0.554% (active) | -5.35% (active) | 34.6 | -53.7% (active) | -68.1% (active) | -57.2% (active) |  | -64.6% (active) | 7.67% (active) | -50.3% (active) | -49% (active) | -62.2% (active) | -68.9% (active) | -55.2% (active) | -48.1% (active) | -79.6% (active) | -31.2% (active) | -71.4% (active)
O=C(CC(=O)c1cccc(Cl)c1)c1cccc(Cl)c1 | 28.4% | 41.5% | 47.9 | 21.6% | 38.5% | 57.7% | 43 | 46.9% | 42.6% | 20.8% | 64.5% | 45.2% | 61.9% | 51.4% | 26.8% | 41.4% | 52.7% | 37.3%
CCN(CC)c1ccc(/C=C2/NC(=O)NC2=O)cc1 | 44.6% | 81.5% | 79.1 | 20.6% | 14.5% | 59.1% | 48 | 3.89% (active) | 64.3% |  | 42% | 57.5% | 50.3% | 57% | 23.6% | 6.57% (active) | 72.9% | 8.99% (active)
Cc1c(C(=O)CCl)c(=O)n(-c2ccccc2)n1C | 72.7% | 104% | 101 | 81.2% | -34.4% (active) | 83.5% | 88.6 | 48.7% | 42.4% | 53% | 48.1% | 97.7% | 38.7% | 84.5% | 87.3% | 71.7% | 52.1% | 52.3%
N/C(=N\OC(=O)c1ccccc1)C(Cc1ccccc1)C(=O)NOC(=O)c1ccccc1 (stereo unspecified) | 46.6% | 95.1% | 89 | 5.54% (active) | -53.7% (active) | -60.3% (active) | 48.7 | 69.3% | 16.2% | -6.89% (active) | 59.2% | 70.7% | 53.4% | 1.91% (active) | -14.7% (active) | 13.6% | 88.8% | 48.3%
CS(=O)(=O)c1ccc(C(=O)N/N=C/c2ccccc2O)cc1 | 54.8% | 55.2% | 38.4 | 14.1% | 15.1% | 38.8% | 33 | 31.2% | 40.4% | 40.5% | 63.5% | 47.4% | 53% | 38.4% | 38% | 55.3% | 22.6% | 32.5%
CS(=O)(=O)c1ccc(Cl)c([N+](=O)[O-])c1 | 103% | 107% | 149 | 86.9% | 95.8% | 119% | 98.3 | 111% | 33.9% | 1.69% (active) | 132% | 109% | 113% | 81.5% | 102% | 102% | 116% | 108%
